MCF10A rereplic: DNA re-replication induction in MCF 10a cells | actives 2.9% (n = 350,000) | Potency, µM (series often up to 46.1 µM), for the others: top-dose activity, positive = re-replication, usual class: activators | MCF 10A DNA re-replication, Hoechst nuclear intensity, 48 h | AID 624296; note: % of control where 0% means no effect; nearly all actives have a fitted effect of over 50% in size
HT1080-NT tox: kills 2HG-producing HT-1080-NT fibrosarcoma cells. HT-1080-NT fibrosarcoma viability, CellTiter-Glo ATP luminescence, 48 h. Potency, µM (series often up to 46.1 µM), for the others: at the top dose activity, negative = less viability, actives largely listed as cytotoxic. actives 1.6% (n = 360,000). AID 686970;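 note: NT is the 2HG producing partner of a matched IDH1 knockdown line; 0% = DMSO-treated cells and -100% = media-only wells without cells; nearly all actives have a fitted effect of over 55% in size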
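750 cells/well, RPMI + 5% FBS; 2 h settle, compound pin-transfer, 48 h at 37 degrees C. CellTiter-Glo 10 min RT, luminescence. Normalized to DMSO and media-only wells.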
HT1080 IDH1KD tx: HT-1080 IDH1 knockdown cell toxicity (counter line); HT-1080 IDH1 knockdown viability, ATP luminescence, 48 h; Potency, µM (top dose mostly 46.1 µM), for inactives: at the highest dose activity, negative = toxicity, hits mostly cytotoxic; actives 2% (n = 360,000);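 note: 0% = DMSO wells and -100% = cell-free medium wells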
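Assay cells: HT-1080 with IDH1 knockdown, 750 per well, RPMI/5% FBS. Exposure: 48 h at 37 °C following 2 h pre-incubation. Read: CellTiter-Glo luminescence; fitted concentration-response, curve class assigned.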
KB-V1 cytotox: KB-V1 MDR subline cytotoxicity; KB-V1 MDR cells viability, CellTiter-Glo, 72 h; Potency, µM (titrated, usually from 46.1 µM), actives largely listed as cytotoxic; actives 3.4% (n = 400,000); AID 1347076; note: % is set by controls: 0 for no effect and ±100 for the full control effect; nearly all actives have a fitted effect of over 60% in size
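Drug-selected KB-V1 cells, grown in DMEM lacking phenol red with 10% FBS, receive compound titrations; after three days at 37 degrees C, surviving cell ATP is quantified by CellTiter-Glo luminescence and responses normalized and curve-fitted.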
KB-3-1 tox: kills parental KB-3-1 adenocarcinoma cells | KB-3-1 viability, CellTiter-Glo ATP luminescence, 72 h | Potency, µM (series often up to 46.1 µM), actives largely listed as cytotoxic | actives 1.4% (n = 400,000) | AID 1347075; note: % is set by controls: 0 for no effect and ±100 for the full control effect; nearly all actives have a fitted effect of over 60% in size
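Screening of KB-3-1 cells (DMEM, 10% FBS, phenol-red free) ran from lowest to highest compound concentration; after 72 h at 37 °C viability was read luminescently and curves fitted.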
SW480 rerep: induces DNA re-replication in SW480 colon adenocarcinoma cells. actives 1.8% (n = 340,000). Potency, µM (highest dose often 46.1 µM), inactives show at the top dose re-replication activation, most hits filed as activators. SW480 DNA re-replication, Hoechst DNA content imaging, 48 h; note: % of control where 0% means no effect; nearly all actives have a fitted effect of over 55% in size
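DNA re-replication was detected as more nuclei of elevated Hoechst intensity after 48 hr exposure to compound (23 nL pinned per well of 250 cells).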
* hit, by the source's call; i = inactive; u = inconclusive; x = no result shown; [ ] = dose if it differs, or a comment. Shown are actives, neighbours in structure and some others; about 7.9% of the full set was active somewhere. Calls come from the whole dose curve; as a rule, active = well fitted curve in the direction sought with a large enough effect; inconclusive = small, poorly fitted or top-dose-only effect, or another doubt; inactive = no such curve, though single readings can be large; an effect the other way counts as inactive or inconclusive. Potency is the fitted concentration of half-maximal effect.

SMILES	MCF10A rereplic	HT1080-NT tox	HT1080 IDH1KD tx	KB-V1 cytotox	KB-3-1 tox	SW480 rerep
Cc1ccccc1OCc1nnc(SCC(=O)NCc2ccccc2)n1C	u	8%	-14%	i	i	-6%
O=C(O)c1ccc(COc2ccccc2/C=C2\NC(=O)N(Cc3ccccc3)C2=O)cc1	6%	1%	1%	i	i	u
CCCn1c(C(=O)OC)cc2c1ccn2-c1ccc(F)cc1	23µM*	2%	-10%	i	i	8%
CC(O)(CS(=O)(=O)Cc1ccc(Cl)cc1)C(=O)Nc1cccc(C(F)(F)F)c1 (stereo unspecified)	-19%	u	13µM*	i	i	-1%
CCOC(=O)c1c(/N=C/N(C)C)sc(C(=O)OC)c1C	2%	-12%	6%[9.24 µM]	i	i	-4%
COc1ccc(S(=O)(=O)N2CCCCCC2)cc1NC(=O)Cc1n[nH]c(=O)c2ccccc12	5%	-15%	-9%	i	i	2%
Cc1cc(C)n(C(C)CNS(=O)(=O)c2ccc(Cl)cc2)n1 (stereo unspecified)	-13%	3%	11%	i	u	-12%
O=C1CCCN1c1ccc(S(=O)(=O)NCCc2ccc(Cl)cc2)cc1	5%	-18%	u	18µM*	i	-2%
CCN(Cc1ccc(Cl)s1)C(=O)c1cccc(OCc2c(C)noc2C)c1	u	-9%	-4%	5.8µM*	u	4%
COc1cc(C(=O)Nc2ccc3c(c2)N(C(=O)CCN(C)C)c2ccccc2CC3)cc(OC)c1OC	13µM*	u	u	u	i	u
CC(CCC(C)C(C)(C)C)[C@@H]1CC[C@H]2C3C[C@H](OS(O)(=S)=S)[C@H]4C[C@H](OS(O)(=S)=S)[C@@H](OS(O)(=S)=S)C[C@]4(C)[C@H]3CC[C@]12C (stereo partly specified) (tested in a mixture with another compound)	u	9.2µM*	u	i	i	-59%
Cc1ccc(Cl)cc1N1CCN(CCCNC(=O)C2COc3ccccc3C2)CC1 (stereo unspecified)	x	x	x	i	21µM*	x
CC(=O)COc1cc(C)cc2oc(=O)cc(-c3ccccc3)c12	-6%	6%	6%	i	i	0%
CCN(CC)CCCNC(=O)CSc1nc2nc(C)c(Cc3c(F)cccc3Cl)c(C)n2n1	x	x	x	i	i	x
CCOc1ccc(NC(=O)/C(C#N)=C/c2cn(CC(=O)O)c3ccccc23)cc1	u	5%	0%	i	i	-3%
COc1cc(NC(=O)c2nnn(Cc3ccc(F)cc3)c2N)cc(OC)c1	x	x	x	i	u	x
[2H]c1c([2H])c([2H])c(C(=O)c2sc(N3CCCCCC3)nc2-c2ccccc2)c([2H])c1[2H]	9.2µM*	-25%	-25%	i	u	1%
c1ccc2c(c1)OCC(CNCC1COc3ccccc3O1)O2 (stereo unspecified)	-11%	-7%	-1%	u	i	-1%
Cc1cc(C(=O)N(C)Cc2ccc(Br)cc2)no1	-5%	3%	0%	i	i	2%
CC(=O)NC(CC(=O)Nc1ccc2c(c1)OCCO2)c1ccccc1 (stereo unspecified)	0%	21%	15%	i	i	-2%
O=C(CCN1C(=O)/C(=C/c2cccs2)SC1=S)N1CCCCC1	u	u	u	u	u	23µM*
Cc1cccc(Nc2nc(N)nc(CCl)n2)c1C	u	1.6µM*	1.8µM*	u	u	u
